“And” between values parts separate entries of the source, which are not always exact repeats. Identical values can stand only once.
The compounds below were run against Cyclin-dependent kinase 2 (Homo sapiens) (UniProt P24941). Conditions: Compound concentration 20.0 uM, Protein concentration 2.0 uM, Result type QC Liability.

| Compound | ΔTm [°C] |
| --- | --- |
| CN(CC(=O)Nc1ccc(F)c(F)c1F)C(=O)c1ccc2c(c1)OCCO2 | 0.89 |
| O=S(=O)(Nc1ccc(C(O)(C(F)(F)F)C(F)(F)F)cc1)c1cccs1 | 0.73 |
| O=C(O)Cc1ccc(CCNS(=O)(=O)c2ccc(Cl)cc2)cc1 | 0.43 |
| Cc1nccc(COC(=O)N2C[C@@H]3[C@@H](CNC(=O)c4ccc5[nH]nnc5c4)[C@@H]3C2)n1 | 0.19 |

These compounds were tested against Casein kinase I isoform delta (Homo sapiens) (UniProt P48730). Conditions: Compound concentration 20.0 uM, Protein concentration 2.0 uM, Result type QC Liability.
Chain of Casein kinase I isoform delta (Homo sapiens) (P48730 whole entry, looked up, canonical isoform): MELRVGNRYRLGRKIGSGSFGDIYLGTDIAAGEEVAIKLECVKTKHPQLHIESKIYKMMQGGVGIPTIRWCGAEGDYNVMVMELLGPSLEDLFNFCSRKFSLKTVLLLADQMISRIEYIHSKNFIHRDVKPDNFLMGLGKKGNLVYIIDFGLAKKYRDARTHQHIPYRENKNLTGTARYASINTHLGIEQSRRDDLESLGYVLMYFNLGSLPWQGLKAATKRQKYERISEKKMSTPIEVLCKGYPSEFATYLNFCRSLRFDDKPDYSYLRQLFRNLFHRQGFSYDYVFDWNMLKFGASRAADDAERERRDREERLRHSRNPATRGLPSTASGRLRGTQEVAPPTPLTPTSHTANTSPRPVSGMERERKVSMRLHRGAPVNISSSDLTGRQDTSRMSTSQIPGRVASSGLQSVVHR

| Compound | ΔTm |
| --- | --- |
| CC1CCN(c2ccnc(NCc3cn(C)cn3)n2)CC1 | 0.29 °C |
| O=C(O)C[C@H]1CC[C@H](c2ccc(NC(=O)c3nnc(Nc4ccc(F)c(F)c4)o3)cc2)CC1 | -0.9 °C |
| NCC1CCC(CNc2nc(NCc3ccccc3OC(F)(F)F)ncc2[N+](=O)[O-])CC1 (stereo unspecified) | 0.19 °C |
| CC(=O)Nc1c(F)cc(C(=O)N[C@H]2CC[C@H](O)CC2)cc1O[C@@H](C)c1ccccc1 | -0.03 °C |
| COc1ccc(-c2csc(NC(=O)[C@H]3CCCCN3S(=O)(=O)c3ccc(C)cc3)n2)cc1 | 2.05 °C |
| CCc1ccccc1C(=O)Nc1n[nH]c2c(C)c(F)c(C3C(C#N)=C(C)N(C)C(C)=C3C#N)cc12 | 0.67 °C |
| Cn1cnc(Cn2ccc3ccc(CNCc4[nH]c5ccccc5c4[C@H]4NC(=O)c5ccc(O)cc54)cc32)c1 | 0.32 °C |
| COc1cccc(CNc2ccc(S(=O)(=O)Nc3nc4ccccc4s3)cc2)c1O | 0.86 °C |
| C[C@@H]1OCC2(CCN(c3cnc(Sc4ccnc(N)c4Cl)c(N)n3)CC2)[C@@H]1N | -0.25 °C |
| CC(C)c1cnn2c(NCc3ccccc3)cc(NCCCCCCN)nc12 | 2.94 °C |
| O=C(O)CCCCN(CCc1ccccc1OCc1ccc(CCc2ccccc2)cc1)Cc1ccc(C(=O)O)cc1 | -0.05 °C |
| COc1ccc2c(O[C@@H]3C[C@H]4C(=O)N[C@]5(C(=O)O)CC5/C=C\CCCCC[C@H](NC(=O)OC5CCCC5)C(=O)N4C3)cc(-c3csc(NC(=O)C(C)C)n3)nc2c1C (stereo partly specified) | 0.4 °C [middle of 4 runs] |
| C[C@@H](COCCC(=O)N1CCN(c2ncc(C(F)(F)F)cn2)CC1)Nc1cn[nH]c(=O)c1C(F)(F)F | -0.05 °C |
| CCn1c(=O)c2c(C)c(C(=O)N3CCC(O)CC3)sc2n(CCC(F)(F)F)c1=O | 0.3 °C |
| O=C(CNC(=O)c1ccc(-c2ccccc2)cc1)NC1CCCc2ccccc21 (stereo unspecified) | -1.78 °C |
| O=C1COc2cc(C(=O)N(Cc3ccc(C(=O)Nc4ccncn4)cc3)C3CC3)ccc2N1 | -0.01 °C |

| Compound | ΔTm |
| --- | --- |
| CC(=O)Oc1ccc2c(c1)[C@@]1(C)CCC[C@](C)(C(=O)OC(=O)[C@@]3(C)CCC[C@]4(C)c5cc(OC(C)=O)ccc5CC[C@@H]34)[C@@H]1CC2 | 0.28 °C |
| CC(C)C(=O)N1CCC(c2cn(C)c3ncc(NC(=O)c4cccc(C#N)c4)c(C(F)(F)F)c23)CC1 | 0.74 °C |
| Cc1nccn1-c1ccc(Sc2cccc(C3(C(N)=O)CCOCC3)c2)cc1 | -0.21 °C |
| CCn1c(CNC(=O)c2ncc(C)nc2N)[n+](CC)c2ccc(C(=O)N(C)CCN(C)C)cc21 | 0.2 °C |
| O=C(O)CCC/C=C\C[C@@H]1[C@@H](/C=C/[C@@H](O)COc2cccc(C(F)(F)F)c2)[C@H](O)C[C@@H]1O | 0.07 °C |
| COc1cc2nc(C)nc(N[C@H](C)c3cc(N)cc(C(F)(F)F)c3)c2cc1O[C@H]1CCOC1 | 0.27 °C |
| NCc1ccc(OCCCc2sc(-c3ccc4c(c3)/C(=N/Nc3nc5ccccc5s3)CCC4)nc2C(=O)O)cc1 | -0.37 °C |
| CN(C)C(=O)c1cc2cnc(Nc3ccc(N4CCN(CCCCNC(=O)COc5cccc6c5C(=O)N(C5CCC(=O)NC5=O)C6=O)CC4)cn3)nc2n1C1CCCC1 (stereo unspecified) | -0.24 °C |
| COc1cc2nc(-c3cc(F)ccc3O)nc(N[C@@H]3CNC[C@H]3C(C)(C)O)c2cc1OC | 4.64 °C |
| Cc1c(NC(=O)COc2ccc(Cl)cc2C(=O)c2cc(F)cc(C(F)(F)F)c2)ccc(C(=O)O)c1F | 0.18 °C and 0.09 °C |
| Cc1cc2nc(N3CCC(C(=O)NC4CCCC4)CC3)n(C(C)C)c2cc1C | 0.04 °C |
| CN(C)C/C=C/C(=O)Nc1cc2c(Nc3ccc(F)c(Cl)c3)ncnc2cc1OC[C@@H]1CCCO1 | 1.15 °C |
| CCCCCCC(Sc1nc(Cl)cc(NCc2ccc(-c3ccccc3)cc2)n1)C(=O)O (stereo unspecified) | 0 °C |
| COc1ccccc1Nc1nc(-c2nn(Cc3c(F)cc(OCCCO)cc3F)c3ccccc23)ncc1OC | -0.21 °C |
| CN1C(=O)Cc2ccc(-c3ccc(C[C@@H](C#N)NC(=O)[C@@H]4N[C@H]5CC[C@@H]4C5)c(F)c3)cc21 | 0.17 °C |
| CNC(=O)c1ccc2c(c1)NC(=O)/C2=C(\Nc1ccc(CN2CCCCC2)cc1)c1ccccc1 | 0.03 °C |

— ChEMBL document CHEMBL5308504, “Tm Shift (DSF) assay results for EUbOPEN Chemogenomics Library” (2023)
